The supplement of paper PMC8728848
Shown is part of a subset that was picked to be rich in the strongest signals.

How the values were obtained:
Experiment in all cases: glycan array binding signal (z-score within array); higher = stronger binding
Conditions in all cases: glycan notation: IUPAC condensed, linker removed
[1] = molecular target: Fuc(a1-2)Gal(b1-3)GalNAc(a1-3)[Fuc(a1-2)]Gal(b1-4)GlcNAc
Outline: (§1)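 The Consortium for Functional Glycomics database supplied 3228 glycan arrays, of which those lacking an available protein sequence were dropped. The binding signal, a within-array Z-score, was averaged across arrays of the same protein sequence and across linkers. Negative scores can be read as non-binding.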

[2] = molecular target: Fuc(a1-2)Gal(b1-3)GlcNAc(b1-3)[Gal(b1-4)GlcNAc(b1-6)]Gal(b1-4)Glc
Outline: as §1

[3] = molecular target: Fuc(a1-2)Gal(b1-4)GlcNAc(b1-6)GalNAc
Outline: as §1

[4] = molecular target: Fuc(a1-2)Gal3S(b1-4)GlcNAc
Outline: as §1

Fuc(a1-2)[Gal(a1-3)]Gal = molecular target: Fuc(a1-2)[Gal(a1-3)]Gal
Outline: as §1

[5] = molecular target: Fuc(a1-2)[GalNAc(a1-3)]Gal(b1-3)GlcNAc
Outline: as §1

Fuc(a1-4)GlcNAc = molecular target: Fuc(a1-4)GlcNAc
Outline: as §1

[6] = molecular target: Gal(a1-3)Gal(b1-3)GlcNAc(b1-6)GalNAc
Outline: as §1

[7] = molecular target: Gal(a1-3)Gal(b1-4)GlcNAc(b1-2)Man(a1-3)[Gal(a1-3)Gal(b1-4)GlcNAc(b1-2)Man(a1-6)]Man(b1-4)GlcNAc(b1-4)GlcNAc
Outline: as §1

Gal(b1-3)GalNAc = molecular target: Gal(b1-3)GalNAc
Outline: as §1

[8] = molecular target: Gal(b1-3)GalNAc(a1-3)[Fuc(a1-2)]Gal(b1-4)Glc
Outline: as §1

[9] = molecular target: Gal(b1-3)GlcNAc(b1-2)Man(a1-3)[Gal(b1-3)GlcNAc(b1-2)Man(a1-6)]Man(b1-4)GlcNAc(b1-4)GlcNAc
Outline: as §1

[10] = molecular target: Gal(b1-3)GlcNAc(b1-2)[Gal(b1-3)GlcNAc(b1-6)]Man(a1-6)[Gal(b1-3)GlcNAc(b1-2)Man(a1-3)]Man(b1-4)GlcNAc(b1-4)GlcNAc
Outline: as §1

[11] = molecular target: Gal(b1-3)GlcNAc(b1-3)Gal(b1-3)GlcNAc
Outline: as §1

[12] = molecular target: Gal(b1-3)[GlcNAc(b1-6)]GalNAc
Outline: as §1

[13] = molecular target: Gal(b1-3)[Neu5Ac(a2-6)]GlcNAc(b1-4)Gal(b1-4)Glc
Outline: as §1

[14] = molecular target: Gal(b1-4)GlcNAc(b1-3)Gal(b1-3)GalNAc
Outline: as §1

[15] = molecular target: Gal(b1-4)GlcNAc(b1-3)Gal(b1-4)GlcNAc(b1-2)[Gal(b1-4)GlcNAc(b1-3)Gal(b1-4)GlcNAc(b1-6)]Man(a1-6)[Gal(b1-4)GlcNAc(b1-3)Gal(b1-4)GlcNAc(b1-2)Man(a1-3)]Man(b1-4)GlcNAc(b1-4)[Fuc(a1-6)]GlcNAc
Outline: as §1

[16] = molecular target: Gal(b1-4)GlcNAc(b1-3)Gal(b1-4)GlcNAc(b1-3)Gal(b1-4)GlcNAc(b1-2)Man(a1-3)[Gal(b1-4)GlcNAc(b1-3)Gal(b1-4)GlcNAc(b1-3)Gal(b1-4)GlcNAc(b1-2)Man(a1-6)]Man(b1-4)GlcNAc(b1-4)[Fuc(a1-6)]GlcNAc
Outline: as §1

[17] = molecular target: Gal(b1-4)GlcNAc(b1-3)Gal(b1-4)GlcNAc(b1-3)Gal(b1-4)GlcNAc(b1-2)[Gal(b1-4)GlcNAc(b1-3)Gal(b1-4)GlcNAc(b1-3)Gal(b1-4)GlcNAc(b1-6)]Man(a1-6)[Gal(b1-4)GlcNAc(b1-3)Gal(b1-4)GlcNAc(b1-3)Gal(b1-4)GlcNAc(b1-2)Man(a1-3)]Man(b1-4)GlcNAc(b1-4)[Fuc(a1-6)]GlcNAc
Outline: as §1

[18] = molecular target: Gal(b1-4)GlcNAc(b1-3)[Fuc(a1-3)GlcNAc(b1-6)]Gal(b1-4)Glc
Outline: as §1

[19] = molecular target: Gal(b1-4)GlcNAc(b1-6)GalNAc
Outline: as §1

[20] = molecular target: Gal(b1-4)GlcNAc(b1-6)[Gal(b1-3)]GalNAc
Outline: as §1

[21] = molecular target: GalNAc(b1-3)Gal(a1-4)Gal(b1-4)GlcNAc(b1-3)Gal(b1-4)Glc
Outline: as §1

GalNAc(b1-3)GalNAc = molecular target: GalNAc(b1-3)GalNAc
Outline: as §1

[22] = molecular target: GalNAc3S(b1-4)[Fuc(a1-3)]GlcNAc
Outline: as §1

[23] = molecular target: Glc(a1-6)Glc(a1-6)Glc(a1-6)Glc
Outline: as §1

Glc(b1-4)Glc = molecular target: Glc(b1-4)Glc
Outline: as §1

GlcA(b1-6)Gal = molecular target: GlcA(b1-6)Gal
Outline: as §1

[24] = molecular target: GlcNAc(b1-3)Gal(b1-4)GlcNAc(b1-2)[GlcNAc(b1-3)Gal(b1-4)GlcNAc(b1-6)]Man(a1-6)[GlcNAc(b1-3)Gal(b1-4)GlcNAc(b1-2)Man(a1-3)]Man(b1-4)GlcNAc(b1-4)GlcNAc
Outline: as §1

B1: MpAFP NterminalRI GFP (Marinomonas primoryensis) (protein)
chain: MSDNQFPFATLGNAIGFITKLDGSVTVQSIDGQERVLKLGDPIFFGETVLTGGSGSVTIAFVDGTDVVIGGDSIVEMTDEIYNTGDNEDLVADSSSEIDALQNAILAGDDPTLIQDAPAAGNTLADQQRVDVSIERNDNSAQAGFGVDTQSSLPTYGYDTDNGNGGQATEREYSAPSLSRTLNQSPLLEHHHHHH
Q: Which “glycan array binding signal (z-score)” value [1] does the source give for B1 here?
A: -0.525

Q: What about the “glycan array binding signal (z-score)” value [2] of the same binder?
A: -0.221

Q: And the “glycan array binding signal (z-score)” value [3]?
A: 1.68

Q: What about the “glycan array binding signal (z-score)” value [4] of the same binder?
A: -0.495

Q: And the “glycan array binding signal (z-score)” value (Fuc(a1-2)[Gal(a1-3)]Gal)?
A: -0.494

Q: And the “glycan array binding signal (z-score)” value [5]?
A: -0.215

Q: What about the “glycan array binding signal (z-score)” value (Fuc(a1-4)GlcNAc) of the same binder?
A: 2.46

Q: What about the “glycan array binding signal (z-score)” value [6] of the same binder?
A: -0.446

Q: And the “glycan array binding signal (z-score)” value [7]?
A: -0.164

Q: What about the “glycan array binding signal (z-score)” value (Gal(b1-3)GalNAc) of the same binder?
A: -0.228

Q: And the “glycan array binding signal (z-score)” value [8]?
A: -0.422

Q: What about the “glycan array binding signal (z-score)” value [9] of the same binder?
A: -0.119

Q: And the “glycan array binding signal (z-score)” value [10]?
A: -0.305

Q: What about the “glycan array binding signal (z-score)” value [11] of the same binder?
A: -0.424

Q: What about the “glycan array binding signal (z-score)” value [12] of the same binder?
A: -0.473

Q: What about the “glycan array binding signal (z-score)” value [13] of the same binder?
A: -0.565

Q: And the “glycan array binding signal (z-score)” value [14]?
A: -0.412

Q: And the “glycan array binding signal (z-score)” value [15]?
A: 4.16

Q: And the “glycan array binding signal (z-score)” value [16]?
A: 0.649

Q: And the “glycan array binding signal (z-score)” value [17]?
A: 2.76

Q: What about the “glycan array binding signal (z-score)” value [18] of the same binder?
A: -0.081

Q: And the “glycan array binding signal (z-score)” value [19]?
A: -0.473

Q: What about the “glycan array binding signal (z-score)” value [20] of the same binder?
A: 0.083

Q: And the “glycan array binding signal (z-score)” value [21]?
A: -0.509

Q: What about the “glycan array binding signal (z-score)” value (GalNAc(b1-3)GalNAc) of the same binder?
A: -0.576

Q: And the “glycan array binding signal (z-score)” value [22]?
A: -0.39

Q: What about the “glycan array binding signal (z-score)” value [23] of the same binder?
A: -0.16

Q: What about the “glycan array binding signal (z-score)” value (Glc(b1-4)Glc) of the same binder?
A: 0.784

Q: What about the “glycan array binding signal (z-score)” value (GlcA(b1-6)Gal) of the same binder?
A: -0.407

Q: And the “glycan array binding signal (z-score)” value [24]?
A: 6.32
